Some test systems named below: SK-MEL-2 melanoma; EKVX NSCLC; SN12C renal; UO-31 renal; TK-10 renal; ACHN renal; A498 renal; CCRF-CEM leukemia; MOLT-4 leukemia; SR leukemia.
Assay in all cases: NCI-60 one-dose screen, 48 h (100 = growth as untreated, 0 = no growth, -100 = all killed)
Conditions in all cases: 10 µM unless noted

The panel holds about 83,000 compounds, 20% with a hit somewhere; the sample as a whole holds those more often.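 The test compound was applied at a single concentration to cells in 96-well plates for 48 hours, and percent growth was recorded.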 A number with no mark means an inactive call. Calls of active or inactive are those of the source. Rule for the calls: active = growth percent below 10; inactive = the rest.

As for `C[C@]12CC[C@@H]3c4ccc(O)cc4CC[C@H]3[C@@H]1C[C@H](O)C2`, the growth in the assay with SK-MEL-2 melanoma was 82.4%; in the assay with EKVX NSCLC, 44%; in the assay on SN12C renal, 71.6%; in the assay with UO-31 renal, 71.4%; with TK-10 renal, 96.4%; in the assay on ACHN renal, 99.7%. Also, the growth in the assay on A498 renal was 44.6%; in the assay on CCRF-CEM leukemia it was 52.7%; in the assay on MOLT-4 leukemia it was 47.5%; in the assay with SR leukemia, 25.4%.
Consider `C#C[C@@]1(O)[C@@H](CO)O[C@@H](n2cc(Br)c3c(N)ncnc32)[C@@H]1O`, for which the growth was -24.9% (active) in the assay with SK-MEL-2 melanoma; -23.8% (active) in the assay with EKVX NSCLC; -1.98% (active) in the assay on SN12C renal; -78.3% (active) with UO-31 renal; -0.297% (active) with TK-10 renal; -5.98% (active) in the assay with ACHN renal. Also, the growth with A498 renal is -78.9% (active); with CCRF-CEM leukemia, 3.84% (active); with MOLT-4 leukemia it was -16.5% (active); in the assay on SR leukemia it was -1.01% (active).
As to `Cc1nnc(/N=C2\NC(=O)/C(=C/c3ccsc3)S2)s1`, the growth in the assay with SK-MEL-2 melanoma was 95.5%; with EKVX NSCLC, 93.6%; in the assay on SN12C renal it was 99.7%; with UO-31 renal, 81.2%; in the assay with TK-10 renal, 96.7%; with ACHN renal, 106%. The growth in the assay on A498 renal is 87.7%; with CCRF-CEM leukemia it was 95.1%; with MOLT-4 leukemia, 95%; with SR leukemia, 103%.
On to `COc1cccc2c1-c1ccccc1C2=O`, for which the growth in the assay with SK-MEL-2 melanoma is 34.3%; in the assay with EKVX NSCLC, 40.7%; with SN12C renal, 53.9%; with UO-31 renal, 47.1%; with TK-10 renal, 66.7%; in the assay with ACHN renal, 50%. For the same compound, the growth was 7.69% (active) in the assay on A498 renal, 5.55% (active) in the assay with CCRF-CEM leukemia, 73.9% in the assay with MOLT-4 leukemia and 40.4% in the assay on SR leukemia.
With `CC1(C)CC[C@]2(c3nnc(-c4ccncc4)o3)CC[C@]3(C)C(=CC[C@@H]4[C@@]5(C)CCC(=O)C(C)(C)[C@@H]5CC[C@]43C)[C@@H]2C1`, the growth is 96% with SK-MEL-2 melanoma; 76.3% in the assay with EKVX NSCLC; 79.7% in the assay with SN12C renal; 77.5% with UO-31 renal; 128% in the assay on TK-10 renal; 88.7% in the assay on ACHN renal. For the same compound, the growth with A498 renal is 106%; in the assay with CCRF-CEM leukemia, 75.5%; in the assay on MOLT-4 leukemia it was 52%; in the assay with SR leukemia it was 63.7%.
Take `CCO/C=N/S(=O)(=O)c1cc2c(cc1Cl)NC=NS2(=O)=O`: the growth with SK-MEL-2 melanoma is 105%; in the assay with EKVX NSCLC it was 103%; in the assay with SN12C renal it was 104%; in the assay with UO-31 renal it was 89.1%; in the assay on TK-10 renal, 101%; in the assay on ACHN renal it was 112%. For the same compound, the growth with A498 renal was 106%; in the assay on CCRF-CEM leukemia it was 95.7%; in the assay with MOLT-4 leukemia it was 109%; in the assay with SR leukemia it was 108%.
As to `Cc1cccc(C)c1NCc1nnc(-c2ccco2)o1`, the growth is 100% in the assay on SK-MEL-2 melanoma; 81.5% in the assay on EKVX NSCLC; 94.8% in the assay with SN12C renal; 65.1% in the assay on UO-31 renal; 123% in the assay on TK-10 renal; 101% in the assay with ACHN renal. Moreover, the growth is 96.5% in the assay with A498 renal, 91.4% in the assay on CCRF-CEM leukemia, 88.8% with MOLT-4 leukemia and 85.7% with SR leukemia.
Regarding `COc1cc(NCC(=O)Nc2cc(Nc3cccc(C(F)(F)F)c3)ncn2)c(Cl)c(OC)c1Cl`, the growth is 89.5% in the assay on SK-MEL-2 melanoma; 90.6% in the assay on EKVX NSCLC; 101% with SN12C renal; 64.2% in the assay with UO-31 renal; 101% in the assay on TK-10 renal; 95.7% with ACHN renal. Besides, the growth in the assay with A498 renal is 71.5%; in the assay on CCRF-CEM leukemia it was 72.5%; with MOLT-4 leukemia, 76.2%; in the assay with SR leukemia, 72.2%.
Regarding `CC(C)NS(=O)(=O)c1cccc(-c2ccc3c4c(n(CCCN(C)C)c(=O)c3c2)-c2ccccc2C4=O)c1`, the growth was 101% in the assay on SK-MEL-2 melanoma; 105% in the assay with EKVX NSCLC; 97.2% in the assay with SN12C renal; 91% in the assay on UO-31 renal; 114% in the assay with TK-10 renal; 82.4% in the assay on ACHN renal. In addition, the growth is 83.3% with A498 renal, 1.51% (active) in the assay with CCRF-CEM leukemia, 68.2% with MOLT-4 leukemia and -27% (active) with SR leukemia.
On to `Cc1c(O)c(=O)ccn1-c1nc2ccccc2s1`, for which the growth with SK-MEL-2 melanoma is 90.5%; in the assay on EKVX NSCLC, 45.3%; with SN12C renal it was 98.9%; in the assay with UO-31 renal, 47.6%; in the assay with TK-10 renal, 91.2%; in the assay on ACHN renal, 60.6%. Also, the growth in the assay on A498 renal is 95.8%; in the assay on CCRF-CEM leukemia it was 82.7%; with MOLT-4 leukemia, 103%; in the assay with SR leukemia, 91.3%.
As for `C#C[C@@]1(O)[C@@H](CO)O[C@@H](n2cnc3c(-c4ccccc4)ncnc32)[C@@H]1O`, the growth is 107% in the assay with SK-MEL-2 melanoma; 97.7% with EKVX NSCLC; 102% with SN12C renal; 92.5% with UO-31 renal; 100% in the assay with TK-10 renal; 115% with ACHN renal. Further, the growth is 106% in the assay with A498 renal, 102% with CCRF-CEM leukemia, 99.7% in the assay with MOLT-4 leukemia and 101% in the assay on SR leukemia.
For the compound `CCOC(=O)C(=Cc1c(-c2ccccc2)[nH]c2ccccc12)C(=O)OCC`, the growth in the assay with SK-MEL-2 melanoma was -3.76% (active); in the assay with EKVX NSCLC it was 71.1%; in the assay on SN12C renal, 65.6%; with UO-31 renal, 33.5%; in the assay with TK-10 renal it was 92.2%; in the assay on ACHN renal, 54%. In addition, the growth with A498 renal was 74.1%; with CCRF-CEM leukemia, 4.23% (active); with MOLT-4 leukemia, 1.38% (active); in the assay with SR leukemia, 10%.
As to `COC(=O)CCc1cc(O)c2c(c1)[C@@H](C(=O)OC)[C@H](c1ccc(O)c(O)c1)O2`, the growth is 47.8% in the assay on SK-MEL-2 melanoma; 87.7% with EKVX NSCLC; 95.1% with SN12C renal; 67.7% in the assay with UO-31 renal; 90.6% in the assay with TK-10 renal; 98.2% in the assay with ACHN renal. For the same compound, the growth was 98% in the assay with A498 renal, 53.6% in the assay with CCRF-CEM leukemia, 47.7% in the assay on MOLT-4 leukemia and 36% with SR leukemia.
As for `C#C[C@@]1(O)[C@@H](CO)O[C@@H](n2cc(F)c3c(N)ncnc32)[C@@H]1O`, the growth is -1.11% (active) with SK-MEL-2 melanoma; 1.34% (active) in the assay on EKVX NSCLC; 2.43% (active) with SN12C renal; -15.5% (active) in the assay with UO-31 renal; 3.69% (active) with TK-10 renal; -10.6% (active) with ACHN renal. Besides, the growth is -76% (active) with A498 renal, 13.3% in the assay on CCRF-CEM leukemia, 4.47% (active) in the assay with MOLT-4 leukemia and 12.9% with SR leukemia.
Turning to `COC(=O)/C=C1\SC(=Nc2cccc(OC)c2)N(CCc2c[nH]c3ccccc23)C1=O`, the growth with SK-MEL-2 melanoma is 60.8%; with EKVX NSCLC, 76.1%; in the assay with SN12C renal, 64.4%; in the assay on UO-31 renal, 76.3%; in the assay with TK-10 renal, 89.3%; in the assay with ACHN renal, 78.4%. Moreover, the growth in the assay on A498 renal is 90.1%; in the assay with CCRF-CEM leukemia, 24.7%; in the assay with MOLT-4 leukemia, 2.83% (active); with SR leukemia it was 12%.
Regarding `COc1cc(/C=C/C(=O)/C=C/c2cc3ccc(Cl)cc3n(Cc3ccccc3)c2=O)ccc1O`, the growth in the assay on SK-MEL-2 melanoma was -13.2% (active); in the assay with EKVX NSCLC, 8.91% (active); in the assay on SN12C renal, -18.4% (active); in the assay with UO-31 renal, -88.9% (active); in the assay with TK-10 renal, 13.8%; with ACHN renal, -15.4% (active). In addition, the growth in the assay on A498 renal is 69.2%; in the assay with CCRF-CEM leukemia, 3.16% (active); in the assay on MOLT-4 leukemia, 5.11% (active); in the assay on SR leukemia, 1.8% (active).
As to `c1ccc(Sc2ncccn2)nc1`, the growth is 107% with SK-MEL-2 melanoma; 106% with EKVX NSCLC; 106% with SN12C renal; 87.9% in the assay with UO-31 renal; 109% with TK-10 renal; 98.2% with ACHN renal. Also, the growth in the assay on A498 renal was 92.9%; in the assay with CCRF-CEM leukemia it was 104%; in the assay with MOLT-4 leukemia, 98.4%; in the assay with SR leukemia, 95.5%.
Regarding `CC1CCCN(CCCCCOc2ccc3oc4ccc(Cl)cc4c(=O)c3c2)C1` (stereo not given), the growth in the assay on SK-MEL-2 melanoma is 96.7%; in the assay with EKVX NSCLC, 78.3%; in the assay on SN12C renal, 74.6%; in the assay on UO-31 renal, 70.7%; in the assay with TK-10 renal it was 92%; in the assay with ACHN renal, 89.4%. The growth with A498 renal is 76.3%; in the assay on CCRF-CEM leukemia it was 72.8%; in the assay on MOLT-4 leukemia, 48.5%; with SR leukemia, 21%.
Turning to `CCOC(=O)c1c(C)nc2c(c1N)CC(=O)N2CCc1ccccc1`, the growth in the assay with SK-MEL-2 melanoma was 39.2%; in the assay on EKVX NSCLC, 55.9%; in the assay on SN12C renal, 24.3%; with UO-31 renal, 36.6%; in the assay on TK-10 renal, -3.79% (active); in the assay on ACHN renal it was 34.2%. The growth in the assay with A498 renal was 11.9%; with CCRF-CEM leukemia, 9.62% (active); in the assay on MOLT-4 leukemia, 18.6%; with SR leukemia it was 3.16% (active).
For `CN(C)c1ccc(-c2ccc3[nH]c(=O)nc(-c4ccc(F)cc4)c3c2)cn1`, the growth in the assay on SK-MEL-2 melanoma was 30.8%; with EKVX NSCLC, 55.9%; in the assay with SN12C renal it was 45.3%; in the assay on UO-31 renal, 52.9%; with TK-10 renal, 73.7%; with ACHN renal, 52.3%. The growth was 18.5% in the assay on A498 renal, 12% in the assay on CCRF-CEM leukemia, 28.1% in the assay with MOLT-4 leukemia and 18.3% in the assay on SR leukemia.
Regarding `CCCCCCN1C(=O)CN=C1Nc1ccc2cc3ccc(NC4=NCC(=O)N4CCCCCC)cc3nc2c1`, the growth was 79.9% in the assay on SK-MEL-2 melanoma; 56.9% with EKVX NSCLC; 26.7% in the assay on SN12C renal; 51.7% in the assay with UO-31 renal; 75.9% in the assay on TK-10 renal; 67.6% with ACHN renal. Besides, the growth with A498 renal is 104%; in the assay on CCRF-CEM leukemia, 12%; in the assay with MOLT-4 leukemia, 9.83% (active); in the assay with SR leukemia it was 0.413% (active).
Consider `COc1ccc(Cl)c([N+](=O)[O-])c1`, for which the growth is 104% in the assay with SK-MEL-2 melanoma; 103% in the assay with EKVX NSCLC; 99% with SN12C renal; 90.6% with UO-31 renal; 95.8% with TK-10 renal; 107% in the assay on ACHN renal. For the same compound, the growth in the assay on A498 renal is 113%; in the assay on CCRF-CEM leukemia, 109%; in the assay with MOLT-4 leukemia, 95.2%; in the assay on SR leukemia, 93.1%.

Source of the values: PubChem BioAssay (NCI).
